The whole screen tested about 4,800 compounds, of which about 410 (8.5%) showed an effect of 50% or more. The sample as a whole holds a higher share of strong results than the screen did.
The molecules below were run on Plasmodium falciparum (assay: Confirmatory screen in NF54 pLDH assay, in single point, at 2uM, 72h). Conditions: timepoint 72 hour.
Assay type: functional, Erythrocyte
With CC(=O)c1cc(-c2cc(O)cc(CC[C@H]3CCCCN3)c2)ccc1O the “% Inhibition” value was 85%. CCn1ncc(NC(=O)c2cc(-c3ccccc3)on2)c1C was tested, and the “% Inhibition” value was -19%. CCC(CC)C(=O)Nc1cc(C2CC2)nn1-c1nc(-c2ccccc2)cc(=O)[nH]1 was tested, and the “% Inhibition” value was 45%. In the case of CC[C@](C)(NCC#Cc1ccc(C(F)(F)F)cc1)C(N)=O, the “% Inhibition” value is reported as 5%. With CCc1cc(O)nc(CN2CCCC2C(O)C(F)(F)F)n1 (stereo not drawn) the “% Inhibition” value was -4%. Cc1ccc(S(=O)(=O)N2CC(C)N(C(=O)N3CCOCC3)C2C)cc1 (stereo not drawn) was tested, and the “% Inhibition” value was 14%. With O=S1(=O)CCC(NCCC2CCCO2)c2cc(F)c(F)cc21 (stereo not drawn) the “% Inhibition” value was -1%. In the case of CC[C@H](O)CCNC(=O)Nc1ncc(CC(C)C)s1, the “% Inhibition” value is reported as 2%. In the case of CCOC(=O)[C@@H]1C(=O)Nc2cc(OC)ccc21, the “% Inhibition” value is reported as 9%. With Cc1cccc(NC(=O)CCC(=O)OCC(F)(F)C(F)F)c1C the “% Inhibition” value was 1%. N#CC(c1ccc(Cl)cc1)N1N=C(c2ccccc2)CC1c1ccccc1 (stereo not drawn) was tested, and the “% Inhibition” value was 10%. For CCOC(=O)[C@@H](NC(=O)Nc1ccccc1C(F)(F)F)C(F)(F)F, the “% Inhibition” value was 11%. Cc1nn2c(-c3ccc(-c4ccccc4)cc3)ccnc2c1Br was tested, and the “% Inhibition” value was 9%. In the case of Oc1cc(OCc2ccccc2F)ccc1-c1[nH]ncc1-c1ccccc1, the “% Inhibition” value is reported as 72%. For C[C@@H](NC(=O)Nc1ccc(Cl)c(Cl)c1)C(=O)O, the “% Inhibition” value was 10%. In the case of O=C(COc1ccc(Cl)cc1)N1CC(n2cnnc2C2CC2)C1, the “% Inhibition” value is reported as -4%. With c1ccc(N2CCN(CCN[C@H]3CCc4cc5c(cc43)CCC5)CC2)cc1 the “% Inhibition” value was 9%. COc1cccc(S(=O)(=O)N2CCCN(Cc3ccncc3)[C@H](c3ccccc3)CC(=O)NCC2)c1 was tested, and the “% Inhibition” value was 86%. Cc1cc(-c2cc(O)cc(CC[C@H]3CCCCN3)c2)ccn1 was tested, and the “% Inhibition” value was 91%. In the case of O=C1c2ccccc2N[C@]2(C(=O)Nc3ccccc32)N1c1ccc2c(c1)OCO2, the “% Inhibition” value is reported as -25%. With O=C(Nc1ccccc1)C(=O)Nc1ccc2ncc(Cl)n2c1 the “% Inhibition” value was 7%. In the case of COc1ccc(Cl)cc1S(=O)(=O)c1cnc(N2CCOCC2)nc1N, the “% Inhibition” value is reported as 10%. For Cc1[nH]c2ncnc(NC(=O)c3cccc(-n4ccnn4)c3)c2c1C, the “% Inhibition” value was 12%. c1cc([C@@H]2CN(Cc3noc(C4CC4)n3)CCO2)cs1 was tested, and the “% Inhibition” value was 7%. For O=C(Nc1ccc(N2CCn3c(nc4ccccc43)C2)cc1)c1ccc(F)cc1, the “% Inhibition” value was 14%. In the case of CC[n+]1ccc(-c2ncc(-c3ccc(C(C)(C)C)cc3)o2)cc1, the “% Inhibition” value is reported as 55%. In the case of CCc1ccc(-c2cc3c(=O)n(CC(=O)N4CC(C)CC(C)C4)ncn3n2)cc1 (stereo not drawn), the “% Inhibition” value is reported as 11%. With O=C(Nc1cc(N2CCCS2(=O)=O)ccc1O)c1cccc(Oc2cccc(C(F)(F)F)c2)c1 the “% Inhibition” value was 97%. N#Cc1ccccc1OCc1csc(-c2ccccn2)n1 was tested, and the “% Inhibition” value was 6%. In the case of Cn1c(=O)c2c(nc3nc(N4CCOCC4)n(CC(=O)c4ccc(Cl)cc4)n32)n(C)c1=O, the “% Inhibition” value is reported as 0%. In the case of Cc1cnccc1NCCNC1CCN(c2ccc(Cl)cc2)CC1, the “% Inhibition” value is reported as 96%. With C[C@@H](CNc1nc(-c2ccccc2)nc2nc(-c3ccc(Cl)cc3)oc12)N1CCCCC1 the “% Inhibition” value was 76%. CCn1ncc(-c2cc(C(F)(F)F)c3c(C(C)C)nn(-c4ccc(F)cc4)c3n2)c1C was tested, and the “% Inhibition” value was -1%. COc1ccc(-c2cc(C(=O)NC3CCN(C(C)C)CC3)c3ccccc3n2)cc1OC was tested, and the “% Inhibition” value was -18%. CC1CC(NC(=O)NC2CS(=O)(=O)c3ccccc32)C(=O)N1c1ccccc1 (stereo not drawn) was tested, and the “% Inhibition” value was -1%. For NC(=O)[C@H]1CCCN(c2ccnc(C(=O)NCc3ccccc3)c2)C1, the “% Inhibition” value was 4%. With COc1ccc2cc3n(c2c1)C[C@@](C)(C(=O)NC1CCCC1)N(Cc1ccc(F)cc1)C3=O the “% Inhibition” value was 13%. In the case of COc1ccc(CNCCC2C(C)CN(C)C(C)C2Cc2ccccc2)cc1 (stereo not drawn), the “% Inhibition” value is reported as 66%. In the case of CNc1nc(N2C[C@H](C)[C@@](O)(C3CC3)C2)nc2c1CCC2, the “% Inhibition” value is reported as 1%. CN(C(=O)CN(CCO)c1ccc(Br)cc1)C1CC1 was tested, and the “% Inhibition” value was 2%. CCn1cc(Cl)c(C(=O)N(C2CCCCC2)C2CCCCC2)n1 was tested, and the “% Inhibition” value was 10%. Cc1cnc(NC(=O)c2ccc3ncoc3c2)c(Br)c1 was tested, and the “% Inhibition” value was 15%. In the case of Cn1nc(C(=O)NC2CCCCC2)cc1C(=O)NC1CCCCC1, the “% Inhibition” value is reported as 12%. In the case of Cc1ccc(S(=O)(=O)Cc2nc(-c3ccc(C(=O)Nc4c(C)cccc4C)cc3)oc2C)cc1, the “% Inhibition” value is reported as 13%. In the case of Clc1cccc(CNCCCNc2ccncc2)c1Cl, the “% Inhibition” value is reported as 95%. In the case of c1ccc2oc(-c3ccnc4nncn34)cc2c1, the “% Inhibition” value is reported as 3%. In the case of Cn1cc(NC(=O)Nc2cccc(OCC(F)F)n2)cn1, the “% Inhibition” value is reported as -7%. In the case of c1ccc2cc(-c3ccc4ccccc4n3)ccc2c1, the “% Inhibition” value is reported as 16%. With Oc1ccc2ncccc2c1[C@@H](Nc1ccccn1)c1cccc(Br)c1 the “% Inhibition” value was 77%. CC(C1Cc2ccccc2O1)N(C)C(=O)c1n[nH]c2c1CCC2 (stereo not drawn) was tested, and the “% Inhibition” value was -6%. O=C(c1cccc(COc2ccc(Br)cc2)c1)N1CCN(Cc2ccccc2)CC1 was tested, and the “% Inhibition” value was -14%. With Cc1ccc(C(=O)Nc2cc3c4c(c2)C2CCCC2CN4CC2CCCC32)cc1 (stereo not drawn) the “% Inhibition” value was 54%. In the case of CCOCCC1(CN=C(N)N2CCCCC2)CCCC1, the “% Inhibition” value is reported as 5%. COc1ccc(C)cc1NC(=O)[C@H]1CCCN(c2cn[nH]c(=O)c2)C1 was tested, and the “% Inhibition” value was -8%. With CCNC(=O)C(=O)NCc1ccc(OC)cc1 the “% Inhibition” value was -20%. With COc1ccc(NC(=O)CN2N=C(C(=O)Nc3ccc(F)cc3)CCC2=O)cc1 the “% Inhibition” value was -1%. For Cc1ccc(NC(=O)CC(=O)O)c(C)c1, the “% Inhibition” value was -5%. For O=C(NC1=NN2C(=NC(c3ccc(Cl)cc3)=C[C@H]2c2ccc(F)cc2)N1)c1ccc(Cl)cc1, the “% Inhibition” value was 13%. In the case of O=C(CN1C(=O)COc2ccccc21)N1CCC[C@H](c2nc3ccccc3s2)C1, the “% Inhibition” value is reported as -13%. COc1cc(Br)cc(C#N)c1O was tested, and the “% Inhibition” value was 9%. In the case of COc1cccc2c1OCC(=O)N([C@@H](C)c1ccccc1)C2, the “% Inhibition” value is reported as -12%. In the case of Cc1cccc(NC(=O)CC(C)(C)CC(=O)O)c1C, the “% Inhibition” value is reported as 13%. With COCc1cc2nn(CC(=O)Nc3ccc(F)c(F)c3)c(=O)n2c(-c2ccccc2)n1 the “% Inhibition” value was -15%. With CN1CCC(Nc2ncnc3c2cnn3C)C1c1ccc(Cl)cc1 (stereo not drawn) the “% Inhibition” value was 12%. COc1ccc(C2C(C(=O)O)c3ccccc3C(=O)N2C2CCCCC2)cc1 (stereo not drawn) was tested, and the “% Inhibition” value was -13%. With CC(C(=O)Nc1ncccn1)N1CCCC1Cn1cccn1 (stereo not drawn) the “% Inhibition” value was -8%. CCc1ccc(NC(=O)[C@H](C)N2CCC(NS(=O)(=O)c3cccs3)CC2)cc1 was tested, and the “% Inhibition” value was 77%. COCc1cc2nn(CC(=O)Nc3ccc4c(c3)OCO4)c(=O)n2c(-c2ccccc2)n1 was tested, and the “% Inhibition” value was 12%. With COc1ccc2cc3n(c2c1)C[C@](C(=O)NC1CCCCCC1)(c1ccccc1)N(Cc1ccccc1Cl)C3=O the “% Inhibition” value was 13%. With COC(=O)c1ccccc1NC(=O)NCCn1nnc2cc(S(=O)(=O)N(C)C)ccc21 the “% Inhibition” value was 32%. CC(C)(C)CC(=O)Nc1ccccc1C(N)=O was tested, and the “% Inhibition” value was 13%. In the case of CC(=O)NCC(=O)N(Cc1ccco1)C1(C(=O)NC2CCCCC2)CCCCC1, the “% Inhibition” value is reported as 8%. With COc1cc(F)c(NCc2csc(C3CC3)n2)cc1OC the “% Inhibition” value was -21%. Cc1ccc2nc(-c3cccc(NC(=O)c4ccc5c(c4)OCO5)c3)oc2c1 was tested, and the “% Inhibition” value was -7%. For Cc1ccc(C(=O)N2C[C@@H]3C[C@H](NC(=O)c4cccnc4)[C@H]2C3)cc1F, the “% Inhibition” value was -1%. For CN(CCNC(=O)CCc1cn(-c2ccccc2)nc1-c1ccc2c(c1)OCO2)C1CCCCC1, the “% Inhibition” value was 49%. COc1cc(-c2nc3ncnn3c(N)c2C#N)cc(OC)c1OC was tested, and the “% Inhibition” value was -17%. CC(C)(C)OC(=O)N1CCC(c2c(C(=O)Nc3ccc(Cl)cc3Cl)cnn2-c2cccc(F)c2)CC1 was tested, and the “% Inhibition” value was -3%. In the case of Nc1c(-c2ccccc2)nsc1C(=O)NCC1CC1, the “% Inhibition” value is reported as 9%. In the case of Cc1ccc(S(=O)(=O)N2CCCC(=O)c3ccccc32)cc1, the “% Inhibition” value is reported as 0%. O=C(N[C@H]1CC12CC2)c1ccncc1F was tested, and the “% Inhibition” value was -22%. COc1ccc2nc(O)c(C(=O)Nc3ccc4c(c3F)CCNC4)cc2c1 was tested, and the “% Inhibition” value was 101%. In the case of CC1C(Cc2ccccc2)CCN1C(=O)c1cnc(C(F)(F)F)nc1 (stereo not drawn), the “% Inhibition” value is reported as 14%. CCCn1nnc(N(C(=O)c2cc(Br)cc(C)c2OC)C(=O)c2cc(Br)cc(C)c2OC)n1 was tested, and the “% Inhibition” value was 0%. For Cc1cc(C(=O)NCc2nc3ccccc3s2)c(C)o1, the “% Inhibition” value was 7%. With Cc1cc(C(=O)NCc2ccncc2)no1 the “% Inhibition” value was -10%. Cc1cc(N(C)CCC2CC2)nc([C@H](C)N(C)CCC2CC2)n1 was tested, and the “% Inhibition” value was 61%. In the case of CCOc1ccc(C/C(=C/N)c2nc(-c3ccc(Cl)cc3)cs2)cc1, the “% Inhibition” value is reported as 15%. With NC(=O)C(NC(=O)c1cccc(Cl)c1)C(N)=O the “% Inhibition” value was 85%. CN(C)c1ccc(C(=O)N2CC[C@H]3NC(=O)N(Cc4ccccc4)C(=O)[C@H]32)cc1 was tested, and the “% Inhibition” value was -5%. With Cc1ccccc1[C@H](CC(=O)O)NC(=O)C(F)(F)F the “% Inhibition” value was 16%. COc1ccc(-c2cn3cc(C)nc3n2C)cc1 was tested, and the “% Inhibition” value was 0%. For CCc1nnc2cc(N3CCN(C(=O)c4ccc(OC)cc4)CC3)cnn12, the “% Inhibition” value was 11%. With Cc1ccc(N(C)CC(=O)N2CCC2)c(Br)c1 the “% Inhibition” value was -7%. CCOC(=O)CCn1cc(F)c(=O)[nH]c1=O was tested, and the “% Inhibition” value was 66%. For Cc1ccc(-c2ccc(=O)n(CCC(=O)N3CCN(C4CCCCC4)CC3)n2)cc1, the “% Inhibition” value was 0%. In the case of O=c1[nH]c(=O)n(S(=O)(=O)c2ccccc2)cc1F, the “% Inhibition” value is reported as 87%. CCCOc1cccc2c(NC3CCN(CCOC)CC3)ccnc12 was tested, and the “% Inhibition” value was 48%.
